Experimental data published in PubChem BioAssay AID1159580 (chemical genetic matrix, 2015).
In all, about 5,500 compounds went through this assay and about 2,000 (36%) were called active. About 18% were inconclusive and are not listed. No stated cut-off is given here; in the data, active means normalized growth mostly below about 0.91 (no sharp cut-off); inconclusive means no clear call, values can overlap the other calls; inactive means mostly above about 0.92. Some of the results follow.

Assay: chemical genetic growth profiling, strain panel (AID 1159580);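 further: tested at 20 µM; growth read once vehicle control cultures reached saturation at 30 °C; 1 = growth at the plate median or of vehicle wells; lower values mean less growth of the strain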
Details: S. cerevisiae deletion strains, growth OD

Measured: normalized growth

C[N+]1(C)C[C@H](O)[C@H](C(=O)[O-])C1
inactive: locus YAL013W, strain DEP1, hits give low values 1.01 | locus YAL021C, strain ccr4, hits give low values 0.996 | locus YAL026C, strain drs2, hits give low values 1.03 | locus YAL030W, strain snc1, hits give low values 1.01 | locus YBL061C, strain skt5, hits give low values 1.01 | locus YBR009C, strain hhf1, hits give low values 1.05 | locus YBR021W, strain FUR4, hits give low values 1.01 | locus YBR023C, strain chs3, hits give low values 1.02 | locus YBR171W, strain sec66, hits give low values 1.03 | locus YBR229C, strain ROT2, hits give low values 1.01 | locus YBR231C, strain swc5, hits give low values 1.02 | locus YBR279W, strain paf1, hits give low values 1.01 | locus YCL011C, strain gbp2, hits give low values 1.02 | locus YCL016C, strain dcc1, hits give low values 1.02 | locus YCL029C, strain bik1, hits give low values 0.996 | locus YCL061C, strain MRC1, hits give low values 1.02 | locus YCL069W, strain vba3, hits give low values 1.01 | locus YCR088W, strain abp1, hits give low values 1.01 | locus YDL005C, strain med2, hits give low values 1.01 | locus YDL035C, strain GPR1, hits give low values 1.01 | locus YDL040C, strain nat1, hits give low values 1.01 | locus YDL074C, strain BRE1, hits give low values 1.02 | locus YDL101C, strain DUN1, hits give low values 1.02 | locus YDL134C, strain PPH21, hits give low values 1.01 | locus YDL185W, strain tfp1, hits give low values 0.995 | locus YDL192W, strain arf1, hits give low values 1 | locus YDR001C, strain nth1, hits give low values 1.01 | locus YDR069C, strain doa4, hits give low values 1.03 | locus YDR101C, strain arx1, hits give low values 0.988 | locus YDR137W, strain rgp1, hits give low values 1.01 | locus YDR150W, strain NUM1, hits give low values 1.01 | locus YDR159W, strain sac3, hits give low values 1.02 | locus YDR162C, strain NBP2, hits give low values 1.01 | locus YDR195W, strain ref2 1.03 | locus YDR297W, strain sur2, hits give low values 1.01 | locus YDR318W, strain mcm21, hits give low values 1.01 | locus YDR334W, strain swr1, hits give low values 1.02 | locus YDR335W, strain msn5, hits give low values 1.01 | locus YDR388W, hits give low values 1.01 | locus YDR392W, strain spt3, hits give low values 0.996 | locus YDR502C, strain sam2, hits give low values 0.994 | locus YEL003W, strain gim4, hits give low values 1.02 | locus YEL037C, strain rad23, hits give low values 1.01 | locus YEL061C, strain CIN8 (second series), hits give low values 1.01 | locus YEL061C, strain CIN8, hits give low values 1 | locus YER015W, strain faa2, hits give low values 1.01 | locus YER016W, strain bim1, hits give low values 1.01 | locus YER110C, hits give low values 0.992 | locus YER111C, strain swi4, hits give low values 1.02 | locus YER155C, strain BEM2 (second series), hits give low values 1.05 | locus YER155C, strain BEM2, hits give low values 1 | locus YER167W, strain BCK2, hits give low values 1.01 | locus YFR010W, strain ubp6, hits give low values 1.02 | locus YGL078C, strain dbp3, hits give low values 0.999 | locus YGL086W, strain mad1, hits give low values 0.968 | locus YGL167C, strain pmr1, hits give low values 1.02 | locus YGL173C, strain kem1, hits give low values 1.02 | locus YGL227W, strain vid30, hits give low values 1.01 | locus YGL240W, strain doc1, hits give low values 1.04 | locus YGL248W, strain PDE1, hits give low values 1.01 | locus YGL253W, strain hxk2, hits give low values 1.03 | locus YGR078C, strain PAC10, hits give low values 1.01 | locus YGR135W, strain pre9, hits give low values 1 | locus YGR229C, strain SMI1, hits give low values 1.01 | locus YGR252W, strain gcn5, hits give low values 0.992 | locus YHR013C, strain ard1, hits give low values 0.999 | locus YHR027C, strain rpn1, hits give low values 1.01 | locus YHR030C, strain SLT2, hits give low values 1.01 | locus YHR079C, strain IRE1 (second series), hits give low values 1 | locus YHR094C, strain hxt1, hits give low values 0.993 | locus YHR129C, strain ARP1, hits give low values 1.01 | locus YHR142W, strain chs7, hits give low values 0.98 | locus YHR200W, strain rpn10, hits give low values 0.995 | locus YIL066C, strain RNR3, hits give low values 1.01 | locus YIL073C, strain SPO22, hits give low values 1.1 | locus YIL125W, strain kgd1, hits give low values 0.996 | locus YIR030C, strain dcg1, hits give low values 0.995 | locus YJL092W, strain hpr5, hits give low values 1.01 | locus YJL095W, strain BCK1 (second series), hits give low values 1.01 | locus YJL095W, strain BCK1, hits give low values 1.01 | locus YJL115W, strain asf1, hits give low values 1.02 | locus YJL129C, strain trk1, hits give low values 1.01 | locus YJL134W, strain LCB3, hits give low values 1 | locus YJL154C, strain vps35, hits give low values 1.01 | locus YJL164C, strain tpk1, hits give low values 1.01 | locus YJL166W, strain qcr8, hits give low values 1.01 | locus YJL168C, strain set2, hits give low values 1 | locus YJL187C, strain SWE1 (second series), hits give low values 1.02 | locus YJL187C, strain SWE1, hits give low values 1.01
